NPC1 prom act = activators of NPC1 promoter; Huh7 NPC1 promoter luciferase reporter, 24 h; Potency, µM (highest dose often 9.22 µM), hits mostly activators; actives 2.4% (n = 320,000); AID 485313; also: nearly all actives have a fitted effect of over 60% in size
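Huh7 cells stably carrying NPC1 promoter–luciferase, plated in Opti-MEM with 10% FBS for 2 h, were exposed to compound in DMSO for 24 h at 37 °C; luciferase reagent was added for 10 min and luminescence read.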
ELG1 repair inh = blocks ELG1-dependent DNA repair in HEK293T cells. AID 504467. Potency, µM (series often up to 46.1 µM), usual class: inhibitors. actives 2.3% (n = 330,000). HEK293T ELG1-luciferase reporter, luminescence, 16 h; DNA damage induced by 5-fluorouridine; also: nearly all actives have a fitted effect of over 55% in size
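Reporter activity after DNA damage by 5-fluorouridine is monitored. Compound-treated cells incubate 16 hr at 37 °C, then ONE-Glo is added for 30 min before luminescence reading.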
ELG1 genotox = genotoxicity induction in ELG1-luciferase HEK293T cells | Potency, µM (highest dose often 46 µM), hits mostly activators | actives 1.3% (n = 330,000) | HEK293T ELG1-luciferase reporter, luminescence, 16 h; also: nearly all actives have a fitted effect of over 60% in size
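ELG1-luciferase HEK293T cells, 2,000/well; compound pinned in; 16 hr, 37 °C, 5% CO2; ONE-Glo, 30 min RT; luminescence on CCD imager.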
Rab9 prom act = activates the Rab9 promoter; AID 485297; Potency, µM (titrated, usually from 9.22 µM), actives largely listed as activators; Huh7 Rab9 promoter-luciferase reporter, luminescence, 24 h; actives 2.8% (n = 320,000); also: nearly all actives have a fitted effect of over 60% in size
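Luminescence from Amplite-detected luciferase (10 minutes, ambient) reports Rab9 promoter activation. Before that, stable Rab9-luciferase Huh7 cells (1500/well, reduced-serum OP-MEM I plus 10% FBS) were exposed to compound for 24 hours at 37C.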
SMN2 splice enh = increases expression of the SMN2 splice variant; HEK293 SMN2-luciferase splicing reporter, luminescence, 30-36 h; Potency, µM (highest dose often 46.1 µM), most hits filed as activators; actives 2.8% (n = 210,000); AID 1458; also: nearly all actives have a fitted effect of over 55% in size
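qHTS luciferase splicing reporter: luminescence rises when SMN2 exon 7 is included in transfected HEK293 cells. Compound exposure lasted 30-36 h at 37C, with 4.5 mM final sodium butyrate as control, followed by a ONE-Glo read.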
FLuc counter = firefly luciferase modulation, counter-screen for miR-21 project; Potency, µM (highest dose often 57.5 µM), actives largely listed as inhibitors; actives 6.9% (n = 360,000); AID 588342; P08659; purified FLuc, Km substrates, luminescence inhibition; also: nearly all actives have a fitted effect of over 55% in size
Target sequence (P08659 whole entry, looked up): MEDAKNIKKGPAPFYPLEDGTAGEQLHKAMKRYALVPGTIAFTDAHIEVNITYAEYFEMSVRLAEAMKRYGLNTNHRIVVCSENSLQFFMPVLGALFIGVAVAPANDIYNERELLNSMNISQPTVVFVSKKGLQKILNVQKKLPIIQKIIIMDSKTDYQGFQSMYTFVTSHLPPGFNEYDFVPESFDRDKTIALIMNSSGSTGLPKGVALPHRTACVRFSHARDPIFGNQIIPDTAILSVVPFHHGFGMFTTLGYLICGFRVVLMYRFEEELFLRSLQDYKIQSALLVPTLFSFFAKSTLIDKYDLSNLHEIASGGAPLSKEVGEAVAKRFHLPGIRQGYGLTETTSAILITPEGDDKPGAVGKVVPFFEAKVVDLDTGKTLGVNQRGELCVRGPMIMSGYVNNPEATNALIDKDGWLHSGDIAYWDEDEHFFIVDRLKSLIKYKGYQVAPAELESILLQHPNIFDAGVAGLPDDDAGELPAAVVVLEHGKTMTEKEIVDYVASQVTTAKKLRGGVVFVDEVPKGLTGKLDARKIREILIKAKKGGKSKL
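Purified P. pyralis luciferase, 10 nM final, with Km-level 10 uM D-luciferin and 10 uM ATP in 50 mM Tris acetate pH 7.5, 10 mM Mg acetate, 0.01% Tween-20, 0.05% BSA; 6-point qHTS titration about 60 µM downward; luminescence read.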
Each line names hits and unclear results; the compound was inactive in the other large screens. Hits are enriched below; roughly 9.2% of the tested compounds scored in any of these assays. Calls follow the shape of the dose curve; as a rule, active = well fitted curve in the direction sought with a large enough effect; inconclusive = small, poorly fitted or top-dose-only effect, or another doubt; inactive = no such curve, though single readings can be large; an effect the other way counts as inactive or inconclusive.

Cc1onc(-c2c(F)cccc2Cl)c1C(=O)NC(C)c1ccccc1 (stereo not given)	none (no result: SMN2 splice enh)
Cc1ccc(S(=O)(=O)N2CCN(CC(O)COc3ccccc3)CC2)cc1 (stereo not given)	none (no result: SMN2 splice enh)
O=C(Nc1ccccn1)c1nc(-c2ccccc2)n(-c2ccccc2)n1	ELG1 repair inh inconclusive
N#C/C(=N\Nc1ccc(F)cc1)C(=N)N1CCCCC1	NPC1 prom act 0.562µM, ELG1 repair inh inconclusive, ELG1 genotox 1.64µM, Rab9 prom act 0.631µM, FLuc counter 3.01µM (no result: SMN2 splice enh)
CC(=O)Nc1ccc(S(=O)(=O)NC2=C(N3CCN(c4ccc(F)cc4)CC3)C(=O)c3ccccc3C2=O)cc1	ELG1 repair inh 8.2µM
Cc1cccc(CCNC(=O)c2ccc3c(c2)nc2n3CCCCC2)c1	FLuc counter 4.8µM (no result: NPC1 prom act, ELG1 repair inh, ELG1 genotox, Rab9 prom act, SMN2 splice enh)
Cn1c(NC(=O)CCC2CCCCC2)cc(=O)n(C)c1=O	NPC1 prom act 3.98µM, ELG1 repair inh inconclusive, ELG1 genotox 3.26µM, Rab9 prom act 1.41µM, SMN2 splice enh 11.2µM, FLuc counter 5.36µM
Cc1ccc(C)c(N2CCN(C(=O)c3c(C)oc4nc(C)nc(N5CCOCC5)c34)CC2)c1	none (no result: NPC1 prom act, ELG1 repair inh, ELG1 genotox, Rab9 prom act, SMN2 splice enh)
Cc1ccc(S(=O)(=O)Cc2nnnn2-c2ccccc2)cc1	none (no result: SMN2 splice enh)
CCOC(=O)N/N=C\c1ccc([N+](=O)[O-])s1	ELG1 repair inh 20.6µM
O=C(N/N=C/c1ccccc1[N+](=O)[O-])c1cnccn1	NPC1 prom act inconclusive, ELG1 repair inh inconclusive, Rab9 prom act inconclusive, FLuc counter inconclusive (no result: SMN2 splice enh)
O=C(Nc1ccc2nc[nH]c2c1)c1ccco1	ELG1 repair inh inconclusive, ELG1 genotox inconclusive, Rab9 prom act inconclusive, FLuc counter 19µM
CCOc1ccc2cc(C(=O)c3ccccc3)c(=O)oc2c1	ELG1 repair inh inconclusive, ELG1 genotox inconclusive, Rab9 prom act inconclusive, SMN2 splice enh inconclusive
COc1cccc(OC)c1C(=O)Nc1ccc(C(=O)NCc2ccccc2)cc1	none (no result: SMN2 splice enh)
Cc1ccc2nc(CCc3ccc(N)cc3)[nH]c2c1	NPC1 prom act 2.8µM, ELG1 repair inh inconclusive, ELG1 genotox inconclusive, Rab9 prom act 3.2µM, FLuc counter 15µM (no result: SMN2 splice enh)
O=C(NNS(=O)(=O)c1ccc([N+](=O)[O-])cc1)C(=O)Nc1cccc(C(=O)O)c1	FLuc counter 17µM (no result: SMN2 splice enh)
O=C1C2CCCN2C(=S)N1c1cc(Cl)ccc1Cl (stereo not given)	none (no result: SMN2 splice enh)
OCCNc1c2ccccc2nc2c(F)c(F)c(F)c(F)c12	ELG1 repair inh inconclusive
O=C(O)c1cccc(NC(=O)c2cn(-c3ccccc3)nc2-c2ccc([N+](=O)[O-])cc2)c1	FLuc counter 17µM (no result: SMN2 splice enh)
O=c1[nH][nH]cc1C=Nc1cc(Cl)ccc1O	none
CCc1cc2cccc(C)c2nc1SCC(=O)N1CCN(C(=O)c2ccco2)CC1	ELG1 repair inh inconclusive (no result: SMN2 splice enh)
O=C1c2ccccc2NC(c2cnc3ccccc3n2)N1O (stereo not given)	NPC1 prom act 1.26µM, ELG1 repair inh inconclusive, ELG1 genotox inconclusive, Rab9 prom act 0.891µM, SMN2 splice enh 11.2µM, FLuc counter 2.39µM
CC(C)=CCCC1(C)C=Cc2c(c(C)cc3c2[nH]c2ccccc23)O1 (stereo not given)	none (no result: NPC1 prom act, ELG1 repair inh, ELG1 genotox, Rab9 prom act, FLuc counter)
Cc1ccccc1Oc1ccc(Oc2ccccc2C)nn1	NPC1 prom act 4µM, ELG1 repair inh inconclusive, ELG1 genotox inconclusive, Rab9 prom act inconclusive, SMN2 splice enh inconclusive, FLuc counter inconclusive
COc1ccc(C(=O)NC2CCCc3c2cnn3-c2ccccc2F)o1 (stereo not given)	ELG1 repair inh inconclusive (no result: SMN2 splice enh)
C/C=C\C=C/C(=O)Nc1cccc(C2=NOC3(C2)C[C@@H](C(N)=O)N(C(=O)c2ccccc2)C3)c1 (stereo not given in full)	FLuc counter 17µM (no result: SMN2 splice enh)
Cc1ccc2c(c1)-c1c(cnn1CC(=O)N1CCN(c3cccc(C(F)(F)F)c3)CC1)CO2	none (no result: NPC1 prom act, ELG1 repair inh, ELG1 genotox, Rab9 prom act)
COc1cc(C(=O)Nc2cccc(-c3nc4cc(C)ccc4o3)c2C)cc(OC)c1OC	FLuc counter 0.95µM
O=C(Nc1ccc2nc(-c3ccc(Br)o3)[nH]c2c1)c1ccco1	NPC1 prom act inconclusive, Rab9 prom act inconclusive, FLuc counter 5.36µM
CC(C)c1cc(C(=O)Nc2cccnc2)no1	NPC1 prom act 4µM, ELG1 repair inh inconclusive, ELG1 genotox inconclusive, Rab9 prom act 2.8µM, SMN2 splice enh 35µM
O=C(Nc1ccc(-c2nc3ccccc3[nH]2)cc1)c1c(F)c(F)c(F)c(F)c1F	none
COc1ccc(CNC(=O)c2cc(Nc3ccc(OC)cc3OC)nc3ccccc23)cc1	FLuc counter 7.57µM (no result: NPC1 prom act, ELG1 repair inh, ELG1 genotox, Rab9 prom act)
O=C(Nc1ccc(C(F)(F)F)cc1)c1cccnc1N1CCOCC1	none
Cc1nn(C(C)C(=O)NC2CCCCC2)c(=O)c2c1sc1ccccc12 (stereo not given)	FLuc counter 9.53µM (no result: NPC1 prom act, ELG1 repair inh, ELG1 genotox, Rab9 prom act, SMN2 splice enh)
COc1ccc(C(=O)N/N=C(\C)CC(=O)NC2CCCCC2)c(OC)c1	none (no result: SMN2 splice enh)
CC(C)(C)[C@@H]1COC(=O)[C@H](Cc2ccc(F)cc2)CC/C=C\C[C@@H](CC(=O)N(CCO)Cc2ccccc2)C(=O)N1	none (no result: NPC1 prom act, Rab9 prom act, SMN2 splice enh, FLuc counter)
COc1ccc(-c2nc3cccc(C)n3c2NCc2ccco2)cc1OC	ELG1 repair inh inconclusive, FLuc counter 9.53µM
CCOc1ccc(/C=C2\SC(=S)N(CC(=O)N(CCO)C(C)(C)C)C2=O)cc1	FLuc counter 12µM
Fc1ccc(-c2noc3ncnc(N4CCCCC4)c23)cc1	none (no result: NPC1 prom act, ELG1 repair inh, ELG1 genotox, Rab9 prom act, SMN2 splice enh)
N#C/C(=C\c1cc([N+](=O)[O-])c(N2CCOCC2)cc1N1CCOCC1)c1nc2ccccc2[nH]1	ELG1 repair inh 21µM
